According to PubChem BioAssay:
The source made the active and inactive calls.

Columns and labels:
[1] = E. coli DRC41 culture turbidity changes, primary screen, E. coli filamentation inducer project, strain DRC41, OD650, 48 h (AID 1152);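 note: E. coli MC1000 strain DRC41 lacking acrAB efflux pump and sulA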; settings: E. coli DRC41 (acrAB sulA), higher = more signal, called active from +8 up or from −8 down
[2] = small-molecule binders of probe aLefty1, primary screen, biochemical, small-molecule microarray, 635/667 nm fluorescence (AID 1153); settings: higher = more signal;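 note: score merges spot fluorescence with signal-to-noise ratio from the scanned slide images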
[3] = PSAC antagonists in infected red cells, primary screen, cell-based, P. falciparum Indochina, OD700, 1 h (AID 1154); settings: P. falciparum Indochina infected RBC osmotic lysis, higher = more signal, called active from +8 up or from −8 down
[4] = PSAC antagonists in infected red cells, primary screen, cell-based, P. falciparum Indochina, OD700, 2 h (AID 1155);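 note: lysis reports solute entry through the parasite surface anion channel PSAC; channel blockers reduce lysis of infected cells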; settings: P. falciparum Indochina infected erythrocytes, osmotic lysis OD700; higher = more signal, called active from +8 up or from −8 down
[5] = osmotic lysis modulators in infected erythrocytes, primary screen, PSAC antagonist project, cell-based, P. falciparum Indochina, OD700, 3 h (AID 1156); settings: higher = more signal, called active from +8 up or from −8 down
[6] = PSAC antagonists in infected red cells, primary screen, cell-based, P. falciparum Indochina, OD700, 18 h (AID 1157); settings: P. falciparum Indochina infected erythrocytes, osmotic lysis OD700, 18 h; higher = more signal, called active from +8 up or from −8 down
[7] = modulators of S6 phosphorylation in cells, primary screen, cell-based, A549, cytoblot, luminescence, serum-stimulated (AID 1158); settings: A549 phospho-S6 cytoblot, 5 h, higher = more signal;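 note: serum-stimulated A549 lung adenocarcinoma cells; signal is phosphorylated S6 detected by cytoblot immunostaining with HRP secondary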
[8] = molecular target: NADPH oxidase 2 (Homo sapiens) (UniProt P04839); test: NOX2-dependent H2O2 signal modulators, primary screen, NOX inhibitor project, cell-based, HEK293-NOX2, PMA-stimulated, Amplex Red fluorescence (AID 1159); settings: 45 min, higher = more signal, called active from +8 up or from −8 down; note: test concentration not given here
[9] = molecular target: NADPH oxidase 4 (Homo sapiens) (UniProt Q9NPH5); test: NOX4-dependent H2O2 signal modulators, primary screen, NOX inhibitor project, cell-based, HEK293-NOX4, tetracycline-induced, Amplex Red fluorescence (AID 1160); settings: 45 min, higher = more signal, called active from +8 up or from −8 down
[10] = molecular target: NADPH oxidase 5 (Homo sapiens) (UniProt Q96PH1); test: NOX5-dependent H2O2 signal modulators, primary screen, NOX inhibitor project, cell-based, HEK293-NOX5, Amplex Red fluorescence (AID 1161); settings: HEK293-NOX5, ionomycin, 45 min, higher = more signal
NADPH oxidase 5 (Homo sapiens), sequence (Q96PH1 whole entry, looked up): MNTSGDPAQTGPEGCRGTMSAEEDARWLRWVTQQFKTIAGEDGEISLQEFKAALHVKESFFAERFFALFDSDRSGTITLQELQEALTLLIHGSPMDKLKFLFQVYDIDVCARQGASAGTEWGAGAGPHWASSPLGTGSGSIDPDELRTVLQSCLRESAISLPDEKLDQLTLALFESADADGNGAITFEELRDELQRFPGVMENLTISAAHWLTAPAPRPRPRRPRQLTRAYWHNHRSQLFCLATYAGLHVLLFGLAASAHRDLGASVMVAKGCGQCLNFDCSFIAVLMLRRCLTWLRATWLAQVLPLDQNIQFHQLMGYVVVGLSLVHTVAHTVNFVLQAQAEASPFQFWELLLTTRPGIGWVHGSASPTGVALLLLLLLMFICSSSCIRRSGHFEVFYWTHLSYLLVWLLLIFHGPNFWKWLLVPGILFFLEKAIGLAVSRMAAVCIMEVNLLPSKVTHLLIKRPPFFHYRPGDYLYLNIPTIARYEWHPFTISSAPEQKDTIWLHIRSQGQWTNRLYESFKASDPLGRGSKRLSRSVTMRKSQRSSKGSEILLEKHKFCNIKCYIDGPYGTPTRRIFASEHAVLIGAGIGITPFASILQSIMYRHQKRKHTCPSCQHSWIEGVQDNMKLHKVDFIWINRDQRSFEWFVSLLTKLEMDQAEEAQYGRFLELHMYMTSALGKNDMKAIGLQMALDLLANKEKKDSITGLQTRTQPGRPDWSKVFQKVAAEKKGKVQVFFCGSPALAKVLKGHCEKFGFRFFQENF

NADPH oxidase 2 (Homo sapiens), sequence (P04839 whole entry, looked up): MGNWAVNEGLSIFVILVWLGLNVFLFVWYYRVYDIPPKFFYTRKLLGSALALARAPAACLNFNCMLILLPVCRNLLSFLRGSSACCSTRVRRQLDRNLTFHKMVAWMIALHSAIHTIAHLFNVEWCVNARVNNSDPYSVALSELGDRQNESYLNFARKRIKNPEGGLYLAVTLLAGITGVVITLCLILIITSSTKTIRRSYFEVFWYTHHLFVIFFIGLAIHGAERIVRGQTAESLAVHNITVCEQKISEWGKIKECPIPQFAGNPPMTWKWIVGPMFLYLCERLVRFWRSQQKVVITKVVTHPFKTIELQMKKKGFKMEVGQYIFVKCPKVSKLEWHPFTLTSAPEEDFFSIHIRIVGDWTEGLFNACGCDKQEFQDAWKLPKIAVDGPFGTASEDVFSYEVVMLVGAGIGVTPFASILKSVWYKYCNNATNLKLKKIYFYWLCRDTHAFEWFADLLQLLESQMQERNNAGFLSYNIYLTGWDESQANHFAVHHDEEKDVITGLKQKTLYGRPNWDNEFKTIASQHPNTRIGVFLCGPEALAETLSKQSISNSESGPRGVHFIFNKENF
NADPH oxidase 4 (Homo sapiens), sequence (Q9NPH5 whole entry, looked up): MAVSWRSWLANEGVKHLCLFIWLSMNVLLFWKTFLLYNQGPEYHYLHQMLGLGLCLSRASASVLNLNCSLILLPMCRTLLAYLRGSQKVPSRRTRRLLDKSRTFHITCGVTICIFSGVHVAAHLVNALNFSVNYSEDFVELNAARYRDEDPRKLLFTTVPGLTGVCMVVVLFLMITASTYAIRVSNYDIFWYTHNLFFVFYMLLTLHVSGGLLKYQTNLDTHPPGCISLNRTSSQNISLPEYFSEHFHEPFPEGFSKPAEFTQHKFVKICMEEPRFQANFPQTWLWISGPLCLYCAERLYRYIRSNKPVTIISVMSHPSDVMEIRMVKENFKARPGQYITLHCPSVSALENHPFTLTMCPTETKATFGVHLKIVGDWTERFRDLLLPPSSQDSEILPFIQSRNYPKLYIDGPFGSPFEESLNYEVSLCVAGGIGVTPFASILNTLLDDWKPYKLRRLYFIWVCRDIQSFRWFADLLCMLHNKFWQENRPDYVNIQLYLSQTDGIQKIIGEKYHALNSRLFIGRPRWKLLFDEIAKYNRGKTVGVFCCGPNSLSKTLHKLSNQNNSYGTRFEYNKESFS

Row | SMILES | z-score [1] | composite z-score [2] | z-score [3] | z-score [4] | z-score [5] | z-score [6] | z-score [7] | z-score [8] | z-score [9] | z-score [10]
1 | COCCOC(=O)N1C(=O)[C@@]2(c3cc(C#CCNC(N)=O)ccc31)[C@H](c1ccccc1OCCO)N1[C@H](c3ccccc3)[C@H](c3ccccc3)OC(=O)[C@H]1[C@@H]2C(=O)NC[C@H](O)c1ccccc1 | 0.369 (inactive) | 0.346 | 2.18 (inactive) | 0.758 (inactive) | 0.299 (inactive) | 0.751 (inactive) | -0.209 | 1.02 (inactive) | 1.17 (inactive) | 0.219
2 | COCCOC(=O)N1C(=O)[C@@]2(c3ccccc31)[C@H](C(=O)N1CCc3cc(OC)c(OC)cc3C1)[C@H]1C(=O)O[C@H](c3ccccc3)[C@H](c3ccccc3)N1[C@@H]2c1ccccc1OCCO | 2.1 (inactive) | 0.391 | 8.34 (active) | 1.35 (inactive) | 1.38 (inactive) | 0.123 (inactive) | 2.25 | 2.12 (inactive) | 1.46 (inactive) | 0.00739
3 | C=C(/C(=C/C[C@@H](OC(=O)c1ccncc1)c1ccc(CO)o1)c1cnc2ccccc2c1)C(C)C | 0.767 (inactive) | 0.0248 | 4.66 (inactive) | 0.231 (inactive) | 0.633 (inactive) | -0.0835 (inactive) | -0.191 | 0.588 (inactive) | -0.649 (inactive) | -1.08
4 | CO[C@@H]1COC(=O)[C@H](COCc2ccccc2)NC(=O)CC=C[C@@H](C)[C@H](OC)COC(=O)[C@H](COCc2ccccc2)NC(=O)CC=C[C@H]1C | -0.207 (inactive) | 0.113 | -0.279 (inactive) | -0.562 (inactive) | -0.646 (inactive) | -1.73 (inactive) | 0.37 | 1.15 (inactive) | 0.931 (inactive) | 0.314
5 | CO[C@@H]1COC(=O)[C@H](C)NC(=O)CC=C[C@@H](C)[C@H](OC)COC(=O)[C@H](C)NC(=O)CC=C[C@H]1C | 1.02 (inactive) | -0.0984 | 0.174 (inactive) | 0.551 (inactive) | 0.0076 (inactive) | 0.108 (inactive) | 0.298 | 0.319 (inactive) | 0.114 (inactive) | 0.976
6 | [N-]=[N+]=NCc1ccccc1C[C@@]1(C(=O)N2CCOCC2)N=C(c2ccc(OCCCO)cc2)O[C@@H]1c1ccccc1N=[N+]=[N-] | 0.664 (inactive) | 1.1 | 30.5 (active) | 27.7 (active) | 2.82 (inactive) | 7.87 (inactive) | 1.36 | -1.49 (inactive) | 0.897 (inactive) | -0.107
7 | CCOC(=O)C[C@H]1[C@H](OC(=O)Cc2ccc3c(c2)OCO3)[C@@H](NC(=O)c2ccc3ccccc3c2)c2cc(OCCCO)ccc2N1C(=O)Cc1ccc(OC)cc1 | 2.54 (inactive) | -0.0626 | 18 (active) | 2.41 (inactive) | -1.47 (inactive) | -0.15 (inactive) | 2.6 | -0.629 (inactive) | 0.799 (inactive) | 1.08
8 | CCOC(=O)C[C@H]1[C@H](OC(=O)c2ccccc2-c2ccccc2)[C@@H](NC(=O)C2CCCCC2)c2cc(OCCCO)ccc2N1C(=O)c1ccccc1 | 1.99 (inactive) | -0.191 | 1.97 (inactive) | 0.718 (inactive) | 0.217 (inactive) | 0.402 (inactive) | -0.073 | 0.629 (inactive) | 0.936 (inactive) | -1.64
9 | CCOC(=O)C[C@H]1[C@H](OC(=O)c2ccccc2-c2ccccc2)[C@@H](NC(=O)c2ccc(-c3ccccc3)cc2)c2cc(OCCCO)ccc2N1C(=O)Cc1ccc(OC)cc1 | -0.866 (inactive) | -0.147 | 17.3 (active) | 2.83 (inactive) | -0.405 (inactive) | 0.575 (inactive) | 0.111 | 0.155 (inactive) | 1.22 (inactive) | 1.21
10 | O=C1c2ccccc2[C@@]2(Cc3ccccc3N(CC(F)(F)F)C2=O)[C@H](c2ccc(CO)cc2)N1C1CCCCC1 | 0.969 (inactive) | 0.062 | 0.856 (inactive) | 0.81 (inactive) | 0.0811 (inactive) | 0.427 (inactive) | 0.0443 | 0.161 (inactive) | -0.501 (inactive) | 0.239
11 | COCCOC(=O)N1C(=O)[C@@]2(c3cc(C#CCC(C(=O)OC)C(=O)OC)ccc31)[C@H](c1ccccc1OCCO)N1[C@H](c3ccccc3)[C@H](c3ccccc3)OC(=O)[C@H]1[C@@H]2C(=O)N1CCCCCCC1 | 0.0371 (inactive) | 2.43 | 0.998 (inactive) | 1.01 (inactive) | 0.259 (inactive) | 0.508 (inactive) | 0.0992 | 0.0483 (inactive) | 0.309 (inactive) | 1.52
12 | COc1ccc(NN2C(C(O)c3cc(OC)c(OC)c(OC)c3)C=CC3C(=O)N(C4CCCCC4)C(=O)C32)cc1 (stereo not given) | -0.413 (inactive) | 0.06 | 11.5 (active) | 1.74 (inactive) | 0.752 (inactive) | 0.558 (inactive) | -0.241 | -1.55 (inactive) | -1.85 (inactive) | -2.67
13 | C#C[C@H](O[Si](C#Cc1ccccc1)(C(C)C)C(C)C)c1ccccc1 | -0.0719 (inactive) | 0.22 | 0.876 (inactive) | 0.924 (inactive) | -1.54 (inactive) | 0.234 (inactive) | -0.801 | 0.146 (inactive) | -0.779 (inactive) | -2.37
14 | COC(=O)C[C@H]1O[C@]2(C(=O)N(C)c3ccccc32)[C@@H](C)[C@@H]1[Si](C)(C)c1ccc(OC)cc1 | 2.42 (inactive) | -0.139 | 2.79 (inactive) | -1.17 (inactive) | -0.168 (inactive) | -2.34 (inactive) | 1.11 | 0.0822 (inactive) | 0.345 (inactive) | -0.451
15 | C=CCOC(=O)[C@@H]1[C@H]2C(=O)O[C@H](c3ccccc3)[C@H](c3ccccc3)N2[C@H](c2ccc(OCCOC(=O)[C@H]3C[C@H]4C(=O)N[C@@H](CCCCNC(C)=O)C(=O)N4[C@H]3c3ccc(O)cc3)cc2)[C@@]12C(=O)Nc1ccc(I)cc12 | -0.725 (inactive) | 0.325 | 2.99 (inactive) | 1.92 (inactive) | 0.855 (inactive) | 1.23 (inactive) | 1.3 | 2.16 (inactive) | 1.27 (inactive) | 1.64
16 | O=C1NC(=O)C2C1C=CC(C(O)C=Cc1ccc([N+](=O)[O-])cc1)N2Nc1ccccn1 (stereo not given) | -0.297 (inactive) | 0.0457 | 0.273 (inactive) | 1.27 (inactive) | 0.0385 (inactive) | 1 (inactive) | -0.831 | 0.258 (inactive) | -2.01 (inactive) | -1.52
17 | COc1ccc(-c2cc3c(c(-c4ccccc4)n2)[Si](C(C)C)(C(C)C)O[C@H]3c2ccccc2)cn1 | -1.27 (inactive) | -0.147 | 1.71 (inactive) | 0.489 (inactive) | -0.479 (inactive) | -0.183 (inactive) | -0.442 | 0.601 (inactive) | 0.451 (inactive) | 0.929
18 | COCCCNC(=O)[C@@]1(Sc2ccc(C)cc2)CC(=O)N(Cc2cc(C(F)(F)F)cc(C(F)(F)F)c2)[C@@H]1c1ccc(CO)cc1I | 1.57 (inactive) | 0.162 | 2.3 (inactive) | 1.08 (inactive) | -0.34 (inactive) | 0.278 (inactive) | 0.411 | 2.35 (inactive) | -0.978 (inactive) | 1.75
19 | NC(=O)NCC#Cc1ccc2c(c1)[C@]1(C(=O)N2)[C@H](C(N)=O)[C@H]2C(=O)O[C@H](c3ccccc3)[C@H](c3ccccc3)N2[C@@H]1c1ccccc1OCCO | -0.925 (inactive) | 0.199 | 2.15 (inactive) | 0.0353 (inactive) | -3.88 (inactive) | -0.146 (inactive) | -0.128 | 2.1 (inactive) | 1 (inactive) | 0.53
20 | C=CCC(OC(C)=O)[C@@H]1[C@@H](N(Cc2ccc(-c3cccc(C(F)(F)F)c3)o2)C(=O)Cc2ccc(F)cc2)c2cc(OCCCO)ccc2N1C(=O)c1ccc(-c2ccccc2)cc1 (stereo not given in full) | -1.01 (inactive) | -0.0489 | 1.23 (inactive) | -0.401 (inactive) | -0.642 (inactive) | -0.255 (inactive) | -0.0924 | -0.0336 (inactive) | 1.1 (inactive) | 1.29
21 | O=C1OCC=C[C@H]2OC34C=CCN(Cc5ccccc5)C(=O)[C@H]3N(CCO)C(=O)[C@@H]4[C@@H]12 (stereo not given in full) | 2.41 (inactive) | -0.0104 | 0.286 (inactive) | -0.44 (inactive) | -1.32 (inactive) | -1.34 (inactive) | 0.262 | 1.53 (inactive) | 1.18 (inactive) | 1.75
22 | O=C1C2C=CC(C(O)C(c3ccccc3)c3ccccc3)N(Nc3ccc([N+](=O)[O-])cc3)C2C(=O)N1c1ccccc1 (stereo not given) | -0.344 (inactive) | 0.442 | 5.98 (inactive) | 1.73 (inactive) | -0.186 (inactive) | 1.29 (inactive) | -0.606 | 0.128 (inactive) | -1.06 (inactive) | -0.097
